From PubChem BioAssay AID1240 (Sanford-Burnham Center for Chemical Genomics, 2008)
The campaign covered roughly 50,000 compounds. About 800 (1.6%) showed an effect of 50% or more. The full list was thinned out, with strong results kept by preference.

Target: Bcl-2-like protein 10 (Homo sapiens) (UniProt Q9HD36)
Assay: Phenotype converters, Bcl-B/TR3 peptide binding displacement, primary biochemical FP (AID 1240);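 also: 0% = Bcl-B with tracer peptide and DMSO and 100% = tracer peptide lacking Bcl-B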
Conditions: GST-Bcl-B / FITC-TR3 peptide fluorescence polarization; stronger effect = higher value; compound at 3.75 mg/L

Bcl-2-like protein 10 (Homo sapiens), sequence (Q9HD36 whole entry, looked up): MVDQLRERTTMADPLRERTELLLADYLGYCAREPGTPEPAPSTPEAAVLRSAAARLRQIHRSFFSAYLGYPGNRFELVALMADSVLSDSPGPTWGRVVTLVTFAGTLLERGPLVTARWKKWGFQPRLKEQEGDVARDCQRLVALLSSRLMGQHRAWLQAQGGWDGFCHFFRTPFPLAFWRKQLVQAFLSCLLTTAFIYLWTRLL

SMILES	displacement [%]
O=C(Cn1cc(/C=C2/C(=O)NC(=O)N(c3cccc(Cl)c3)C2=O)c2ccccc21)Nc1ccccc1	94.7
COc1ccc(/C=C/C(=O)NC(=S)Nc2ccc(I)cc2)cc1	14.3
O=C(Nc1ccccc1)c1ccccc1N=Cc1ccc(C=Nc2ccccc2C(=O)Nc2ccccc2)cc1	121
N#C/C(=N/Nc1cccc(C(F)(F)F)c1)c1nc(-c2ccccc2)cs1	-4.4
CCn1c2c(c3cc(C4CCCCC4)ccc31)CCCC2O (configuration not stated)	2.5
CC(=O)N(c1ccccc1)c1c(F)c(F)c(F)c(F)c1F	-8.8
Cc1cccc(NC(=O)C2C(c3ccccc3)=C2c2ccccc2)c1C	5.5
COc1ccc(/C=C2\C(=O)NC(=O)N(c3cccc(Br)c3)C2=O)c(OC)c1	122
O=C1NC(=S)N/C1=C/c1ccc(-c2cccc(Br)c2)o1	15.5
CCO/C=N/C1=C(C#N)C(c2ccccc2)C2=C(CC(C)(C)CC2=O)O1 (configuration not stated)	4.5
O=C(Nc1ccc2nn(-c3ccc(Cl)cc3)nc2c1)c1ccccn1	91
CSc1ccc(Cl)c(C(=O)Nc2ccc(Cl)cn2)c1	-39.3
Cc1csc(Nc2ccccc2)[n+]1CCO	4.4
Cc1ccc(C=C2C(=O)c3ccccc3C2=O)o1	10.9
O=C(Cn1c2ccccc2c(=O)c2ccccc21)N/N=C/c1cc([N+](=O)[O-])ccc1N1CCCC1	73.6
Cc1c(Cl)cccc1-c1ccc(/C=N/N=C2\NC(=O)CS2)o1	133
C=C(C)COc1ccc2cc(-c3nc4ccccc4s3)c(=O)oc2c1	66.5
O=C(CCN1C(=O)c2ccccc2C1=O)NCC1CCCO1 (configuration not stated)	9.6
COc1ccc(CCNC(=O)c2ccc(Cl)c(Cl)c2)cc1OC	6
CCOc1ccc(C2=C/C(=C/c3ccc(OC)c(OC)c3)C(=O)O2)cc1	34.8
O=c1c2c3c(sc2[nH]c(=S)n1-c1ccccc1)CCC3	-2.5
O=C1NC(=Nc2ccc(Br)cc2)S/C1=C\c1ccc(O)cc1	10
CCOC(=O)c1c(NC(=O)c2ccc(Cl)cc2Cl)sc(C)c1C	6.1
COc1ccc(/C(N)=N/OC(=O)c2ccc(C)c([N+](=O)[O-])c2)cc1	-1.8
CCOC(=O)C1=C(C)N=c2s/c(=C\c3ccc(N4CCOCC4)o3)c(=O)n2C1c1ccc(SC)cc1 (configuration not stated)	-55.4
O=c1/c(=C/c2cccs2)sc2nc3ccccc3n12	7.2

SMILES	displacement [%]
COc1ccc(CN2CCN(Cc3ccncc3)CC2)c(OC)c1	-16.7
Cc1ccc(-n2cnc3sc(C)c(C)c3c2=O)cc1	-0.9
CN1C(=O)C(=Cc2ccc(-c3ccc(Cl)c(Cl)c3)o2)C(=O)N(C)C1=O	-3.8
O=C1OC(c2ccccc2F)=N/C1=C\c1cccc2ccccc12	78.4
O=c1[nH]c(=O)n(Cc2ccc(F)cc2)c(O)c1/C=C1\C=Nc2ccccc21	51.3
O=C(Cn1cc(/C=C2\NC(=O)NC2=O)c2ccccc21)Nc1ccccc1	7.5
Cc1ccc(N2C(=O)c3ccc(C(=O)O)cc3C2=O)c(C)c1	1.6
CCOc1cc(C(=S)N2CCOCC2)cc(Br)c1OC(=O)c1ccc(Cl)cc1Cl	14.1
CC(=O)n1cc(/C=C2\N=C(c3ccccc3F)OC2=O)c2ccccc21	7.6
Cc1ccc(-c2nc3cc(Cl)cc(Cl)c3o2)cc1NC(=O)c1ccc2c(c1)OCCO2	6.6
CC(C)CCOC(=O)c1ccc2c3c(onc13)-c1ccccc1C2=O	21
O=C(/C=C\Nc1ccc2c(c1)OCO2)c1ccc(F)cc1	-2.4
COC(=O)CN1C(=O)/C(=C/c2ccc(OCc3ccccc3Cl)c(OC)c2)SC1=S	10.3
COc1cccc(N=Cc2c(O)n(-c3cc(OC)ccc3OC)c(=O)[nH]c2=O)c1	-2
CCCOc1ccccc1/C=C1\N=C(c2ccccc2)OC1=O	64
Cc1ccc(-c2ccc(C(=O)Nc3cccnc3)o2)cc1Cl	5.6
O=C(Nc1nc(-c2ccc([N+](=O)[O-])cc2)cs1)c1ccccc1F	113
O=c1[nH]c(=O)n(-c2ccc(Cl)cc2)c(O)c1C=Nc1cccc(F)c1	10
CCC(=O)NC(Nc1ccc(OC)cc1)(C(F)(F)F)C(F)(F)F	-2.7
COc1ccc(CCNC(=O)C(=O)Nc2ccc3c(c2)OCCO3)cc1OC	3.4
COc1ccc(/C=C/C(=O)NCc2ccc(C)cc2)cc1OC	9.4
CCOC(=O)c1c(NC(=O)CC2Nc3cc(C)c(C)cc3NC2=O)sc2c1CCCC2 (configuration not stated)	48.8
CC(C)CN1C(=O)c2ccc(C(=O)Nc3c[nH]c(=O)[nH]c3=O)cc2C1=O	7.8
COc1ccc(/C=C/C(=O)c2ccc(Br)cc2)cc1[N+](=O)[O-]	12.9
CC1(C)c2ccccc2N(CCO)C12C=Cc1cc(Br)ccc1O2 (configuration not stated)	7.8
O=C(NNC(=O)c1cccc(Cl)c1)c1cccc(F)c1	-4.7

SMILES	displacement [%]
CCCCCCCNC1CC(=O)N(c2ccc(Br)cc2)C1=O (configuration not stated)	1.7
Cc1cc(NCCCCO)n2c(nc3ccccc32)c1C#N	25.9
CC(=O)N(c1ccccc1)c1nnc(C)s1	-0.3
COc1ccc(N)cc1-n1c(C)ccc1C	42.5
CC(=O)N(c1ccc(Br)cc1)C1SC(=O)N(c2cccc(C)c2)C1=O (configuration not stated)	-0.5
O=C(COc1ccc2cc(-c3nc4ccccc4s3)c(=O)oc2c1)OCc1ccccc1	53.3
O=C(NN1C(=O)/C(=C/c2ccc(O)c(O)c2)SC1=S)c1ccccc1Br	73
Cc1cccc(-n2c(C)cc(/C=C3/NC(=S)NC3=O)c2C)c1	-38.6
Cc1ccc(C(=O)Nc2cccc3ccccc23)o1	16.6
COc1nccc(NCc2ccccc2)c1C#N	-12.3
NC(=O)C1CCN(C(=O)c2ccc([N+](=O)[O-])cc2)CC1	4.4
COc1ccc(Cc2noc(-c3ccccc3C)n2)cc1	-6.7
Cc1cc(OCC(=O)Nc2cccc(F)c2)cc(C)c1Cl	4.1
O=C1NC(=O)N(c2ccccc2)C(=O)/C1=C/c1ccc(N2CCCC2)cc1	-30.2
COC(=O)c1ccc(C(=O)OC)c(NC(=O)COc2ccccc2[N+](=O)[O-])c1	66.9
CCC1=NN2C(=N)/C(=C/c3ccc(-c4ccc(Cl)cc4)o3)C(=O)N=C2S1	66.7
O=C(Nc1cccc2ccccc12)c1cc(-c2ccco2)nc2ccccc12	34.2
Cc1c(Cc2ccccc2)sc(NC(=O)c2ccc(-c3ccccc3)cc2)c1C(N)=O	-1.3
Cc1ccc(/C=N/N=C/c2ccc(C)cc2)cc1	2.2
Cc1no[n+]([O-])c1COc1ccccc1/C=C1\N=C(c2ccccc2)OC1=O	-3.2
Cc1cc(NCCCO)n2c(nc3ccccc32)c1C#N	160
O=C1CCCCC1Oc1ccc2c(-c3ccccc3)cc(=O)oc2c1 (configuration not stated)	-9.6
Cc1c(NC(=O)/C=C/c2cn(-c3ccccc3)nc2-c2ccc(F)cc2)c(=O)n(-c2ccccc2)n1C	12.2
COc1ccc(/C=C2/SC(=O)N(CC(=O)Nc3cc(C)on3)C2=O)cc1OC	12.8
CCOc1ccc2oc(-c3ccccc3)c(C(=O)O)c2c1	5.4
CN(C)c1ccc(N/C(N)=N/c2nc(C(F)(F)F)cc(=O)[nH]2)cc1	-5.8

SMILES	displacement [%]
CCOc1ccc(Nc2cc(=O)n(C)c(=O)n2C)cc1	-4.6
O=C(O)c1cc(C(=O)O)cc(N2C(=O)c3ccc(Oc4cccc([N+](=O)[O-])c4)cc3C2=O)c1	3.2
Cc1cc(=O)c2c(C)nc(-c3ccccc3)nc2[nH]1	31.5
CCOc1ccc(/C=C2/C(=O)NC(=O)N(c3ccc(OC)cc3)C2=O)c(OCC)c1	-4
Cc1ccccc1NC(=O)c1c(N)sc2c1CCCC2	12.7
C(=C\c1ccco1)/C=N/Nc1nnc2c(n1)[nH]c1ccccc12	-1.8
O=C(CCN1C(=O)/C(=C/c2cccs2)SC1=S)Nc1cccnc1	135
CCOc1cccc(/C=C2/SC(=S)NC2=O)c1O	5.7
CC(C)(C)c1ccc(OCCn2cc(/C=C3/SC(=S)NC3=O)c3ccccc32)cc1	15.2
CC1=NN(c2ccc(C(=O)O)cc2)C(=O)/C1=C\c1ccc(O)cc1	-50.5
CCOc1ccc2c(=O)c(-c3nc4ccccc4s3)coc2c1	7.8
COc1ccc(Cl)cc1NC(=O)c1cccc(F)c1	-13.8
O=C1CS/C(=N/N=C/c2ccc(-c3ccc(Cl)cc3)o2)N1	-6.7
CCCCOc1cc2oc(=O)c(CC)c(C)c2cc1CC	0.2
Oc1ccccc1C=Nc1ccc2c(c1)ncn2CCn1cnc2cc(N=Cc3ccccc3O)ccc21	115
CCN(CC)c1ccc(/C=C2N=C(/C=C/c3ccccc3)OC/2=O)cc1	-28
COc1ccc(-c2nc(-c3cc(OC)c(OC)c(OC)c3)no2)cc1OC	-5.7
O=C1/C(=C\Nc2ccccc2O)CCc2ccccc21	3.8
O=C(Nc1ccccc1)/C(=C\c1cccc(Br)c1)NC(=O)c1ccccc1	4.5
CCc1ccccc1NC1=C(Cl)C(=O)N(c2ccc(C)cc2C)C1=O	16.8
CC(=O)NC1=NC(=O)/C(=C\c2cccs2)S1	109
Cc1ccc(-c2nc3cc(Cl)ccc3o2)cc1NC(=O)/C=C/c1cccc([N+](=O)[O-])c1	-18.8
Cc1ccc2c(c1)C1C=CCC1C(c1ccccc1[N+](=O)[O-])N2 (configuration not stated)	6.9
O=c1nc(/C=C/c2ccc(-c3ccc([N+](=O)[O-])cc3Cl)o2)cc(C(F)(F)F)[nH]1	11.9
